Most compounds without a hit are left out; they make up all but 2.2% or so of the library.
Ba/F3 V617F tox: loss of viability in JAK2V617F-driven Ba/F3 cells; Ba/F3 EpoR-JAK2V617F viability, ATP luminescence; inhibition, % at 5.6 µM; 220,000 compounds, 1.1% hits; AID 1446;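 active = inhibition above the campaign mean plus 3 SD over all tested compounds, cut at about 24% in these data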;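 also: cytokine-independent growth of Ba/F3 cells driven by EpoR plus mutant JAK2; 0% = DMSO-treated cells and 100% = JAK inhibitor I control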
aSyn UTR inh: MLPCN primary screen, SNCA 5' untranslated region; AID 1813; 300,000 compounds, 0.82% hits; inhibition, % (tested at 7.5 µM); alpha-synuclein 5'UTR reporter, inhibitor activity; in the data active = inhibition above about 60%;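 also: H4 neuroglioblastoma cells stably carrying SNCA 5'UTR luciferase fusion; 0% = DMSO wells and 100% = positive control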
IEC-6 tox: kills IEC-6 intestinal cells in KLF5 counter-screen; AID 1825; 290,000 compounds, 0.78% hits; inhibition, % at 5 µM; IEC-6 cytotoxicity, luminescence viability; in the data active = inhibition above about 22%;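 also: 0% = plate median of test compound wells and 100% = cytotoxic reference compound wells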
APP transl inh: APP translation inhibition; SH-SY5Y APP 5'UTR-luciferase reporter, luminescence; inhibition, % at 2 µM; 190,000 compounds, 0.82% hits; AID 1285;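 active = inhibition above a set limit, derived from the sample mean plus 3 SD, cut at about 45% in these data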
KLF5 inhibitor: kruppel-like factor 5 inhibition | DLD-1 KLF5 promoter-luciferase reporter, luminescence | inhibition, % at 5 µM | 290,000 compounds, 0.23% hits | AID 1700;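 active = inhibition above a per-plate limit of that plate's mean compound inhibition plus 3 SD, cut at about 60% in these data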;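 also: 0% = DMSO wells and 100% = LY294002 at 200 µM; higher means less KLF5 promoter-driven luciferase light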
BaF3 parental: parental Ba/F3 viability inhibition as JAK2V617F counter-screen; 220,000 compounds, 1.1% hits; AID 1486; CellTiter-Glo ATP luminescence; inhibition, % at 5.6 µM;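 active = inhibition above a per-campaign cutoff, the mean inhibition of all tested compounds plus 3 SD, cut at about 27% in these data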;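 also: 0% = DMSO wells and 100% = JAK Inhibitor I control wells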
Numbers without * were called inactive; x = not tested or not shown.

SMILES | Ba/F3 V617F tox | aSyn UTR inh | IEC-6 tox | APP transl inh | KLF5 inhibitor | BaF3 parental
C=CCc1cccc(/C=N/NC(=O)CNc2cccc3ccccc23)c1O | 7 | -6 | 10 | 2 | 3 | 5
Cc1ccccc1CSc1nc2[nH]ncc2c(=O)[nH]1 | 2 | -13 | 6 | 1 | -12 | 9
CC/C(=N\NC(=O)c1cc(C)nc2ccccc12)c1ccc(C)s1 | 8 | 11 | 3 | 76* | 5 | -1
CC(C)(C)c1ccc(Oc2ccc(NC(=O)c3ccco3)cn2)cc1 | 80* | -11 | 13 | x | -32 | 72*
CCOC(=O)c1ccc2c(c1)n(CC)c(/C=C/N(C)c1ccccc1)[n+]2CC | 73* | 9 | -2 | 4 | -24 | 66*
COc1ccccc1C(CNC(=O)c1cccc(S(=O)(=O)Nc2ccc(C)cc2)c1)N1CCCC1 (configuration not stated) | x | 5 | x | x | x | x
CCCCNc1ncnc2c1cnn2-c1ccc(Cl)cc1 | 4 | -137 | 19 | 34 | -113 | 9
O=[N+]([O-])c1cc(CN2CCN(c3cccc(C(F)(F)F)c3)CC2)c2cccnc2c1O | -2 | 71* | -2 | 65* | 14 | 8
CC(C)(C)c1ccc(OCC(=O)N/N=C/c2cc(Br)ccc2OC(=O)c2ccco2)cc1 | 4 | 83* | 5 | -9 | -10 | 5
CCOc1ccc(NC(=S)N(C)C)cc1 | -5 | -5 | -2 | x | 28 | 2
Cc1ccc(-n2ccc(=O)c(C(=O)Nc3ccc(S(=O)(=O)Nc4onc(C)c4C)cc3)n2)cc1 | x | -27 | 1 | x | -3 | x
CC1=[N+](C)c2ccc3ccccc3c2C1(C)C | 53* | 2 | -4 | 12 | -20 | 54*
COC(=O)C(Cc1ccc(O)cc1)NC(=O)c1ccc2c(c1)OCCO2 (configuration not stated) | x | -6 | -10 | x | -41 | x
CCN1CCN(CCCN(Cc2ccco2)C(=S)Nc2ccc(Cl)cc2)CC1 | 36* | -13 | -2 | -14 | -6 | 29*
COc1ccc(/C=C2/CCc3ccccc3C2=O)cc1OC | 0 | -18 | -2 | -101 | -6 | 6
CN1/C(=C\C(=O)C[n+]2cccc(Br)c2)C(C)(C)c2ccccc21 | 66* | -9 | 0 | 0 | -11 | 67*
O=C(Nc1ccccc1)Nc1cc(OCC(F)(F)F)cc(OCC(F)(F)F)c1 | 23 | 74* | 13 | 4 | 4 | 6
O=c1c2c(nc3c(-c4ccc(Cl)cc4)c[nH]n13)CCCC2 | 4 | 66* | 4 | 11 | -31 | 14
CC(C)Cn1c(N)c(C(=O)COC(=O)/C=C/c2ccccc2)c(=O)n(C)c1=O | x | 12 | x | x | x | x
CN1CCN(C(c2ccc(C(F)(F)F)cc2)c2cc(Cl)c3cccnc3c2O)CC1 (configuration not stated) | x | 53 | 11 | x | 47 | x
Oc1ccc(CNc2ccc(F)cc2)c2cccnc12 | 2 | 76* | -3 | 4 | -27 | 4
COc1ccccc1NC(=O)N1CCCC1 | 5 | 3 | 1 | 0 | -13 | 4
O=C(OCc1ccc(F)cc1)c1cc(S(=O)(=O)N2CCCCC2)ccc1N1CCOCC1 | x | 2 | x | x | x | x
CC1(C)CC(=O)C2=C(C1)N(CC1CCCO1)C(=O)C2(O)C(F)(F)F (configuration not stated) | -4 | -8 | 1 | -7 | -9 | 2
CC[N+]1(CC)CC2=Cc3c(ccc4ccccc34)C(C)C2C1 (configuration not stated) | 63* | -1 | 2 | x | -26 | 54*
SMILES | Ba/F3 V617F tox | aSyn UTR inh | IEC-6 tox | APP transl inh | KLF5 inhibitor | BaF3 parental
CCCOc1ccc(Br)cc1CSC(=N)N | 38* | -35 | 21 | -1 | -16 | 41*
COC(=O)[C@@H](Cc1ccc(O)cc1)NC(=O)[C@H]1CCC(=O)N1C(=O)OCc1ccccc1 | x | 16 | -2 | x | 4 | x
C(=C\c1ccccc1)/CSc1nnc(-c2ccncc2)n1Cc1ccco1 | 3 | 0 | 7 | -13 | -6 | 4
COc1ccc(NC(=O)Cn2nnc(-c3ccccc3NS(=O)(=O)c3ccc(OC)cc3)n2)cc1 | 78* | 107* | 46* | 89* | 75* | 66*
Cc1ccc(NC(=O)c2cc(N3C(=O)C=CC3=O)ccc2N2CCOCC2)cc1 | -3 | 12 | 0 | 77* | -24 | 6
Cc1cc(C)nc(CCNC(=O)c2cc(COc3ccccc3)on2)n1 | x | -14 | -5 | x | -38 | x
COc1ccc(C(=O)/C(C#N)=N/Nc2ccc([N+](=O)[O-])cc2)cc1 | 0 | 102* | 18 | 92* | 4 | 7
Cc1nc2ccc(NS(=O)(=O)c3ccc4c(c3)OCCO4)cc2s1 | 42* | -2 | 14 | -11 | -41 | 53*
CCN(C(=O)COC(=O)c1cc(-c2ccccc2)nc2c1c(C)nn2-c1ccccc1)C1CCS(=O)(=O)C1 (configuration not stated) | 3 | 3 | 1 | -1 | -20 | 8
O=C(c1ccc(CS(=O)c2ccc(F)cc2)o1)N1CCN(C2CCCCC2)CC1 (configuration not stated) | x | -11 | 6 | x | -43 | x
O=C(Nc1ccccc1N1CCOCC1)c1cnccn1 | -3 | 16 | 1 | 17 | 15 | 3
CCC(C)[C@H](NC(=O)C1CC(=O)N(c2ccc3c(c2)OCCO3)C1)C(=O)N1CCCCC1 (some centres not stated) | x | 0 | 1 | x | -24 | x
c1ccc(Cn2c(-c3ccccc3)c[n+]3c2SCCC3)cc1 | 73* | -5 | -4 | x | -8 | 63*
Cc1ccc(-n2[nH]c(C)c(/C=N/c3ccccn3)c2=O)cc1 | 11 | -12 | 14 | -12 | -30 | 16
O=C(C[N+]1(CC#Cc2ccccc2)CCCCC1)c1ccccc1 | 25* | -23 | 2 | -12 | -7 | 34*
CCOc1ccccc1N(C)C(=O)C1CCN(S(=O)(=O)c2cccc3nonc23)CC1 | -2 | -14 | -3 | 63* | -23 | 5
Cc1ccc2nc(NC3=NCN(Cc4ccc5c(c4)OCO5)CN3)nc(C)c2c1 | 63* | x | 9 | 94* | 6 | 70*
COc1cccc(C(=O)Nc2nc3ccccc3[nH]2)c1 | 3 | 63* | 5 | -150 | 33 | 8
Cc1nn(CC(=O)NCCc2ccc(Cl)cc2)c(=O)c2cccn12 | x | -11 | 4 | x | -33 | x
CN(C)CCCN(C(=O)CCc1ccccc1)c1nc2ccc(F)cc2s1 | -1 | -70 | -2 | -1 | -14 | 3
CC(=O)Nc1ccc(S(=O)(=O)N(Cc2cc3ccc(C)cc3[nH]c2=O)CC2CCCO2)cc1 (configuration not stated) | x | 82* | 1 | x | -56 | x
Oc1ccccc1/C=N/Nc1nccnc1Cl | 10 | 88* | 1 | 42 | -58 | 8
O=C1/C(=N\S(=O)(=O)c2cccs2)C([n+]2ccc(CCCc3ccccc3)cc2)=C([O-])c2ccccc21 | 1 | 91* | 0 | x | -40 | 2
Cc1cccc(CCNC(=O)CNS(=O)(=O)c2ccc3nc(C)sc3c2)c1 | x | 26 | 1 | x | -39 | x
COc1ccc(C2NCCc3cc(OC)c(OC)cc32)cc1OC (configuration not stated) | 0 | -8 | -1 | 59* | -6 | 2
CC(C)C(=O)NC(c1cccs1)c1cc([N+](=O)[O-])c2cccnc2c1O (configuration not stated) | 3 | 53 | -2 | -3 | -17 | 8
O=C1C([N+](=O)[O-])=C(O)c2cccc3cccc1c23 | x | -5 | -9 | x | 12 | x
COc1ccc(CNC(=O)CSCc2ccccc2Cl)cc1 | -1 | -62 | 4 | -35 | 9 | 4
